Data: PubChem BioAssay AID430 (Sanford-Burnham Center for Chemical Genomics, 2006)
Among all 63,000 compounds or so, about 1,100 (1.7%) were called active. Cut-off read from the data, not from the text of the source: active = cytotoxicity above about 50%; inactive = the rest. For the sample, actives were picked, then their nearest neighbours and some compounds at random. Results with a measured potency or affinity are listed apart.

Experiment: HPDE-C7 pancreatic duct cell viability loss – fluorescence, HTS (AID 430);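 note: cells exposed to compound for 48 hours before viability readout; 0% = vehicle and 100% = reference cytotoxic drug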
Settings: HPDE-C7 pancreatic duct cells viability, at 10 µM, stronger effect = higher value

SMILES	cytotoxicity
CCOC(=O)Cc1csc(NC(=O)CSc2ncnc3c2cnn3-c2ccccc2Cl)n1	57.4% (active)
O=C(CN1CCC(NC(=O)c2ccc(F)cc2)CC1)NCc1ccccc1F	-5.6% (inactive)
N#Cc1c(NC(=O)CN2CCOCC2)oc(-c2ccccc2)c1-c1ccccc1	-0.2% (inactive)
O=C(Nc1cc(C(F)(F)F)ccc1N1CCOCC1)c1cccnc1	4.3% (inactive)
N#Cc1nc(COc2ccc(-c3ccccc3)cc2)oc1NCc1cccnc1	61.9% (active)
COc1cc(OC)cc(C(=O)N2CCC(n3c(C)nc4cc(F)ccc43)CC2)c1	3% (inactive)
c1ccc(N2CCOCC2)c(Nc2nc3ccccc3n3cnnc23)c1	-9.9% (inactive)
N#Cc1nc(Cc2cccc3ccccc23)oc1NCc1ccco1	58.4% (active)
COc1ccc(-n2c(NC(=O)c3ccco3)c(C#N)c3nc4ccccc4nc32)cc1	5.6% (inactive)
CCN1CCN(c2ncc(C(=O)Nc3cc(Cl)c(OC)cc3OC)c3ccccc23)CC1	16% (inactive)
CCCCCCc1cc2cc(C(=O)NC)c(=N)oc2cc1O	19.4% (inactive)
CCn1c2ccccc2c2cc(NC(=O)N3CCOCC3)ccc21	6.2% (inactive)
Cc1ccc2[nH]c3c(N4CCOCC4)ncnc3c2c1	5.1% (inactive)
O=C(O)CCc1ccc(-c2cccs2)n1CC1CCCO1 (centres undefined)	-6.9% (inactive)
CCOC(=O)c1sc(NC(=O)CSc2ncn(-c3ccccc3)n2)nc1C	70.4% (active)
Nc1c(S(=O)(=O)c2cccc(Cl)c2)c2nc3ccccc3nc2n1CCN1CCOCC1	-2% (inactive)
c1csc(-c2nnsc2-c2nc3ccccc3[nH]2)c1	7.2% (inactive)
CCOC(=O)n1ccc(C(=O)Nc2ccccc2F)n1	-0.9% (inactive)
COc1cccc(C2=NOC(C(=O)NC(C)(C)C)C2)c1 (centres undefined)	-11.2% (inactive)
COc1ccccc1C1CC(=O)Nc2cc3c(cc21)OCCO3 (centres undefined)	54.4% (active)
CCOC(=O)Cn1nnnc1C(CC)N(Cc1cccs1)Cc1cc2cc(C)ccc2[nH]c1=O (centres undefined)	7.5% (inactive)
Cc1cccc(S(=O)(=O)C(C#N)c2nc3ccccc3nc2N2CCCC2)c1 (centres undefined)	-7.1% (inactive)
O=C(c1ccc(S(=O)(=O)N2CCOCC2)cc1)N1CCc2ccccc2C1	-7.6% (inactive)
CC(C)C(OC(=O)c1cc2sccc2n1C)C(=O)NCC1CCCO1 (centres undefined)	-19.4% (inactive)

SMILES	cytotoxicity
CCCn1c(NCc2ccco2)nc2ccccc21	2% (inactive)
COc1ccc(C(O)CNc2ccc(C)cc2)cc1 (centres undefined)	-2.1% (inactive)
CC1Cc2ccccc2N1C(=O)c1ccc2c(c1)nnn2C (centres undefined)	-5.8% (inactive)
Nc1c(S(=O)(=O)c2cccc(Cl)c2)c2nc3ccccc3nc2n1/N=C/c1ccc(O)c(O)c1	117% (active)
CCN1CCN(C(=O)c2ccc3c(c2)N(Cc2ccc(F)cc2)C(=O)c2ccccc2S3=O)CC1 (centres undefined)	-1.9% (inactive)
CC(C)c1[nH]nc2c1C(C(C)C)C(C#N)=C(N)O2 (centres undefined)	-24.3% (inactive)
CCc1c(C)nc2ncnn2c1N1CCC(C(=O)N2CCN(c3ccc(F)cc3)CC2)CC1	-1.9% (inactive)
CCOC(=O)c1cn2c3c(c(F)c(F)c(F)c3c1=O)SC(N1CCCC1)=N2	62.5% (active)
O=S(=O)(c1ccc(S(=O)(=O)N2CCCC2)cc1)N1CCCCCC1	-7.3% (inactive)
COc1ccc(CCNc2nnc(Sc3nnnn3-c3ccccc3)s2)cc1OC	53.9% (active)
Cc1cccc(NC(=O)C2CCN(S(=O)(=O)c3c(C)nn(C)c3C)CC2)n1	1.6% (inactive)
COc1ccccc1NC(=O)c1cc(S(=O)(=O)N2CCC3(CC2)OCCO3)ccc1F	4.8% (inactive)
Cc1nc(NCc2ccco2)c2c3c(sc2n1)CCC3	56.1% (active)
Cc1cc(N2CCN(C(=O)c3ccco3)CC2)n2nc(C)nc2n1	3% (inactive)
Cc1nn(-c2nc3ccccc3s2)c(N)c1-c1ccccc1	6.1% (inactive)
Cc1cc(NC(c2cccnc2)c2ccc3cccnc3c2O)no1 (centres undefined)	9% (inactive)
Cc1ccc(-n2ncc3c(=O)n(Cc4ccccn4)cnc32)cc1C	8.3% (inactive)
COc1ccc(-c2cc3ccccc3n2CC(O)CNC(CO)(CO)CO)cc1 (centres undefined)	6.1% (inactive)
O=C(c1ccc(Cn2cc(Br)cn2)cc1)N1CCN(c2ccccc2)CC1	53.1% (active)
COC(=O)c1ccc(Cl)c(NC(=O)CN2CCOCC2)c1	0.1% (inactive)
CCOC(=O)c1c(C)oc2c1c(/C=N/c1ccccn1)c(O)c1ccccc12	1.4% (inactive)
Cn1c(Cn2nnc3ccccc32)nnc1SCC(=O)N1c2ccccc2Sc2ccccc21	-9.1% (inactive)
CC(C)Cn1c(=O)c(C(=O)Nc2cnccn2)c(O)c2ccccc21	29.3% (inactive)
COC(=O)c1cccc(S(=O)(=O)N2CCN(c3nc4ccccc4s3)CC2)c1	-5.4% (inactive)

SMILES	cytotoxicity
Cc1ccc2cc(CN(Cc3cccs3)C(=O)c3ccco3)c3nnnn3c2c1C	22.1% (inactive)
CC(C)CCNc1ncnc2c1nnn2Cc1ccccc1Cl	-10.8% (inactive)
Cc1c(C(=O)OC2CCCCC2)[nH]c2c1C(=O)CC(C)(C)C2	-3.5% (inactive)
COc1ccc(OC)c(C2NC(=O)NC(C)=C2C(=O)Nc2ccc(C)cc2C)c1 (centres undefined)	-13.3% (inactive)
COc1ccc(C(C#N)N2CCCCCC2)cc1OC (centres undefined)	2.4% (inactive)
CN(c1ccccc1)S(=O)(=O)c1ccc(C(=O)Nc2nccs2)cc1	-7.3% (inactive)
COC(=O)c1cc2occc2n1CC(=O)Nc1ccc(OC)c(OC)c1	-0.3% (inactive)
O=C(Nc1nnc(-c2ccccc2Cl)o1)c1ccco1	6.6% (inactive)
CCOC(=O)CCc1nn(C)c(=O)c2ccccc12	-11.1% (inactive)
CCCCCC(=O)Nc1ccc(Cl)cn1	-14.3% (inactive)
Cc1cc(C)nc(NS(=O)(=O)c2ccc(NC(=O)CCCN3C(=O)c4ccccc4C3=O)cc2)n1	1.9% (inactive)
Cc1c(C)n(CC(O)CN2CCOCC2)c2ccccc12 (centres undefined)	-0.4% (inactive)
CC(=NCC1CCCO1)C1=C(O)CC(C)(C)CC1=O (centres undefined)	-12.6% (inactive)
O=C(Nc1nc(-c2cccs2)c(-c2ccccc2)s1)c1ccco1	53.7% (active)
O=C(CCC1CCCCC1)N1CCN(Cc2ccc3c(c2)OCO3)CC1	-7.9% (inactive)
Cc1ccc(NC(=O)CSC2=C(C#N)C(c3ccco3)C3=C(CCCC3=O)N2)cc1 (centres undefined)	3.5% (inactive)
Clc1ccc(-c2ccc(-c3nn4c(-c5ccco5)nnc4s3)o2)cc1	-11.9% (inactive)
CCCc1[nH]n(-c2nc3ccccc3s2)c(=O)c1C=NCCN1CCOCC1	8.6% (inactive)
COc1ccc(-c2oc3ncn4nc(COc5ccccc5)nc4c3c2-c2ccc(OC)cc2)cc1	54.9% (active)
CCOc1ccc(S(=O)(=O)N2Cc3ccccc3CC2C(=O)NCCCn2ccnc2)cc1 (centres undefined)	1.9% (inactive)
CN(C)c1nc(SCCOC(=O)Nc2ccccc2)nc(N(C)C)n1	19.3% (inactive)
CCOc1ccc(NC(=O)c2cccc(-n3cnnn3)c2)cc1	0.4% (inactive)
Cc1ccc(S(=O)(=O)C(C#N)c2nc3ccccc3nc2N2CCCC2)cc1C (centres undefined)	53.9% (active)
CCOc1ccc(NS(=O)(=O)c2ccc3[nH]c(=O)oc3c2)cc1	-0.3% (inactive)

SMILES	cytotoxicity
Cc1noc(C)c1S(=O)(=O)Nc1ccc(C(=O)N2CCN(c3ccc(Cl)cc3)CC2)cc1	-12.9% (inactive)
Cc1c(C(=O)Nc2cccc(Cl)c2)oc2ccc(S(=O)(=O)N3CCC4(CC3)OCCO4)cc12	55.3% (active)
COc1ccc(-c2cc(C(F)(F)F)nc(N3CCCCC3)n2)cc1OC	-20.9% (inactive)
COc1ccc(Oc2c(-c3ccc(O)cc3O)n[nH]c2C)cc1	26.3% (inactive)
O=C(Nc1ccc2oc(=O)ccc2c1)c1cccnc1	3% (inactive)
CCOC(=O)Cc1nnc(NC(=O)Nc2ccccc2)s1	5% (inactive)
COc1ccc(S(=O)(=O)N(C)CC(=O)N2CCCCCC2)cc1OC	-2.9% (inactive)
O=C(OCc1cc(-c2ccccc2)no1)c1ccc2ccccc2n1	-17.4% (inactive)
Cc1cc(C(=O)CSc2nnc(NCc3ccccc3)s2)c(C)n1C	58% (active)
COCCCN1C(=O)c2[nH]nc(-c3cc(C)cc(C)c3O)c2C1c1ccc(O)c(OC)c1 (centres undefined)	-2.5% (inactive)
COc1cccc(C2=NOC(C(=O)NCc3ccco3)C2)c1 (centres undefined)	40.7% (inactive)
O=C(Nc1ccc(N2CCN(C(=O)c3ccco3)CC2)c(Cl)c1)c1cccs1	16.9% (inactive)
COCC(=O)Nc1cc(OC)c(Cl)cc1OC	-1.4% (inactive)
CSc1nc2nc(C)cc(-c3ccccc3)n2n1	-10.4% (inactive)
O=C(CCNc1n[nH]c(=O)[nH]c1=O)N1CCOCC1	-0.4% (inactive)
CCCCOc1ccc(C(=O)N2CCC(C)CC2)cc1	-20.7% (inactive)
CCCS(=O)(=O)N1CCC(C(=O)N2CCC(Cc3ccccc3)CC2)CC1	79.7% (active)
COc1ccc(-c2coc3c(CN4CCCCC4)c(O)c(CN4CCCCC4)c(O)c3c2=O)cc1	53.1% (active)
Cc1ccc(/C=c2\sc3nc(-c4ccccc4Br)nn3c2=O)o1	2.6% (inactive)
S=C1SCN(Cc2ccccn2)CN1Cc1ccco1	64.7% (active)
CCN(C(=O)CCS(=O)(=O)c1ccc(Br)cc1)c1ccc2c(c1)OCO2	8.6% (inactive)
O=C(Nc1nc2c(s1)CCCC2)c1cc2n(n1)C(C(F)(F)F)CC(C1CC1)N2 (centres undefined)	45.6% (inactive)
